According to ChEMBL document CHEMBL1157539, “Thousands of chemical starting points for antimalarial lead identification” (Nature, 2010):

Test system: Plasmodium falciparum
Experiment: GSK_TCMDC: Inhibition of Plasmodium falciparum 3D7 in whole red blood cells, using parasite LDH activity as an index of growth. Test compounds present at 2uM
Assay type: functional

Structure (SMILES)	Inhibition [%]
COc1ccc(Oc2ccc(-c3c(O)cc(C)nc3C)cc2)cc1	93
CC(CN1CCN(C)CC1)C(=O)Nc1ccc(-c2cccc(-c3nc4cc(C(F)(F)F)ccc4[nH]3)c2)cc1 (stereo not given)	99
Cc1ccc(C)c(S(=O)(=O)Nc2ccc(Br)cc2C(=O)Nc2cccc(C(F)(F)F)c2)c1	81
CN1CCCC(CN2CCN(Cc3cccc(-c4ccc(-c5nc6ccccc6[nH]5)cc4)c3)CC2)C1.O=C(O)C(F)(F)F (stereo not given)	100
Cl.N=C(N)NN=Cc1ccc2c(ccc3ccccc32)c1	100
Cc1cc(NC(=O)c2ccc(-c3ccccc3)cc2)no1	83
Fc1ccc(-c2oc(C3CCN(CCc4ccc(-c5noc(=S)[nH]5)cc4)CC3)nc2COCC(F)(F)F)cc1	97
O=C(NC1CCCCC1)c1csc(C2CCCN(C(=O)c3ccc(O)c(-c4cccc(C(F)(F)F)c4)c3)C2)n1 (stereo not given)	96
CN1C(=C2SC(=Nc3ccc4ncccc4c3)N(Cc3ccccc3)C2=O)Sc2ccc(Cl)cc21	99
Cc1c(CCNC(=O)CCCN2CC(C)CC(C)C2)c2ccccc2n1C.Cl (stereo not given)	87
CC(C)(CN)c1nc(-c2ccc(Br)c(O)c2)c(-c2ccncc2)[nH]1.Cl	96
Nc1oc2c(CN3CCCCCC3)c(O)ccc2c(=O)c1-c1nc2ccccc2s1	100
Cc1cccc2nc(-c3ccc(-c4cccc(C(=O)N5CCCCC5C(C)O)c4)s3)[nH]c12 (stereo not given)	100
Cc1cccc2nc(-c3ccc(-c4cccc(CN5CCCC5CN)c4)s3)[nH]c12.O=C(O)C(F)(F)F (stereo not given)	91
CC[C@H]1CN2CCc3c([nH]c4ccccc34)[C@@H]2C[C@@H]1CC1c2cc(OC)c(OC)cc2CCN1C.Cl (stereo not given in full)	85
COc1ccc(S(=O)(=O)N2CCOCC2)cc1NC(=O)c1cc2ccccc2o1	93
CC(C)Sc1nc2c(c(=O)n1CCc1ccccc1)C1(CCCC1)Cc1ccccc1-2	100
Br.CC1(C)NC(N)=NC(=N)N1OCCCc1c(Cl)cccc1Cl	95
CCOC(=O)NC1=NC(C)(C)N(OCc2ccc(Cl)c(Cl)c2)C(NC(=O)OCC)=N1	98
COc1ccccc1N(C)CCNc1cc(C)nc(Nc2ccccc2)n1	96

Structure (SMILES)	Inhibition [%]
COc1ccc2nccc([C@@H](O)CN3CCC(NCc4nc5cc(F)ccc5o4)CC3)c2c1.O=C(O)C(=O)O	100
CC(C)=CCN1CCC(C(=O)Nc2ccc(-c3nc4ccccc4[nH]3)cc2)CC1	95
N#Cc1c(N2CCN(c3ccc(F)cc3)CC2)nc(N)c2c(N)nc3c(c12)CC(=O)N3C1CC1	95
Br.CC1(C)NC(=N)NC(=N)N1OCC=Cc1ccccc1	94
O=C(NC1CCN(Cc2ccccc2)CC1)c1csc2nc(-c3ccc(Cl)cc3)cn12	98
CC(C)[C@H](NC(=O)c1c(F)cccc1F)C(=O)Nc1ccc(Cc2nc3ccccc3s2)cc1	82
COc1ccc(-c2cccc(NC(=O)c3cccc(Cl)c3)c2)cc1CN1CCCN(C)CC1.O=C(O)C(F)(F)F	100
CC(C)CN1CCC(COc2ccc3ncn(-c4cc(O[C@H](C)c5ccccc5C(F)(F)F)c(C(N)=O)s4)c3c2)CC1	97
COc1ccc(-c2ccc(NC(=O)c3ccc(Cl)cc3)cc2)cc1CN1CCCN(C)CC1.O=C(O)C(F)(F)F	93
Cc1nc2ccccc2n1C1CC2CCC(C1)N2CCCC1(c2ccccc2)CCN(C(=O)OCc2ccccc2)CC1.O=CO (stereo not given)	90
Cl.N=C(NCCCc1ccccc1)c1cccc(C(=N)NCCCc2ccccc2)n1	98
O=C(NCC1CCC(C(=O)NCc2cccc(C(F)(F)F)c2)CC1)c1ccc(O)c(-c2ccc(Cl)c(Cl)c2)c1 (stereo not given)	98
CC(=O)Nc1ccc(OCCCCN(Cc2ccccc2C(F)(F)F)c2ccc(C(F)(F)F)c(C#N)c2)c(Cl)c1	96
Cc1ccc(Cc2c[nH]c(NCCSCc3ccc(CN(C)C)s3)nc2=O)cn1	95
Nc1cnc(C#Cc2cc3ncnc(N(CCN4CCOCC4)c4ccc(OCc5cccc(F)c5)c(Cl)c4)c3s2)cn1	87
O=C(NCCCCCN1CCC(c2c[nH]c3ccccc23)CC1)Nc1cccc(I)c1	99
O=C(/C=C/c1ccc(C(F)(F)F)cc1)NCCCCCN1CCCN(C(=O)Nc2ccc(Cl)cc2)CC1	99
Cc1cccc2nc(-c3ccc(-c4cccc(NC(=O)c5cccc(C(N)=O)c5)c4)cc3)[nH]c12	84
CCSc1nc2sc3c(c2c(=O)n1-c1ccccc1)CCN(C)C3	83
CCCN(Cc1ccc(C)cc1)Cc1cc(=O)c2cc(Cl)ccc2[nH]1	86

Test system: Plasmodium falciparum
Experiment: GSK_TCMDC: Inhibition of Plasmodium falciparum Dd2 in whole red blood cells, using parasite LDH activity as an index of growth. Test compounds present at 2uM
Assay type: functional

Structure (SMILES)	Inhibition [%]
COc1ccc(Oc2ccc(-c3c(O)cc(C)nc3C)cc2)cc1	88
CC(CN1CCN(C)CC1)C(=O)Nc1ccc(-c2cccc(-c3nc4cc(C(F)(F)F)ccc4[nH]3)c2)cc1 (stereo not given)	96
Cc1ccc(C)c(S(=O)(=O)Nc2ccc(Br)cc2C(=O)Nc2cccc(C(F)(F)F)c2)c1	98
CN1CCCC(CN2CCN(Cc3cccc(-c4ccc(-c5nc6ccccc6[nH]5)cc4)c3)CC2)C1.O=C(O)C(F)(F)F (stereo not given)	100
Cl.N=C(N)NN=Cc1ccc2c(ccc3ccccc32)c1	68
Cc1cc(NC(=O)c2ccc(-c3ccccc3)cc2)no1	57
Fc1ccc(-c2oc(C3CCN(CCc4ccc(-c5noc(=S)[nH]5)cc4)CC3)nc2COCC(F)(F)F)cc1	95
O=C(NC1CCCCC1)c1csc(C2CCCN(C(=O)c3ccc(O)c(-c4cccc(C(F)(F)F)c4)c3)C2)n1 (stereo not given)	85
CN1C(=C2SC(=Nc3ccc4ncccc4c3)N(Cc3ccccc3)C2=O)Sc2ccc(Cl)cc21	75
Cc1c(CCNC(=O)CCCN2CC(C)CC(C)C2)c2ccccc2n1C.Cl (stereo not given)	100
CC(C)(CN)c1nc(-c2ccc(Br)c(O)c2)c(-c2ccncc2)[nH]1.Cl	97
Nc1oc2c(CN3CCCCCC3)c(O)ccc2c(=O)c1-c1nc2ccccc2s1	99
Cc1cccc2nc(-c3ccc(-c4cccc(C(=O)N5CCCCC5C(C)O)c4)s3)[nH]c12 (stereo not given)	53
Cc1cccc2nc(-c3ccc(-c4cccc(CN5CCCC5CN)c4)s3)[nH]c12.O=C(O)C(F)(F)F (stereo not given)	45
CC[C@H]1CN2CCc3c([nH]c4ccccc34)[C@@H]2C[C@@H]1CC1c2cc(OC)c(OC)cc2CCN1C.Cl (stereo not given in full)	45
COc1ccc(S(=O)(=O)N2CCOCC2)cc1NC(=O)c1cc2ccccc2o1	0
CC(C)Sc1nc2c(c(=O)n1CCc1ccccc1)C1(CCCC1)Cc1ccccc1-2	88
Br.CC1(C)NC(N)=NC(=N)N1OCCCc1c(Cl)cccc1Cl	97
CCOC(=O)NC1=NC(C)(C)N(OCc2ccc(Cl)c(Cl)c2)C(NC(=O)OCC)=N1	4
COc1ccccc1N(C)CCNc1cc(C)nc(Nc2ccccc2)n1	13

Structure (SMILES)	Inhibition [%]
COc1ccc2nccc([C@@H](O)CN3CCC(NCc4nc5cc(F)ccc5o4)CC3)c2c1.O=C(O)C(=O)O	12
CC(C)=CCN1CCC(C(=O)Nc2ccc(-c3nc4ccccc4[nH]3)cc2)CC1	0
N#Cc1c(N2CCN(c3ccc(F)cc3)CC2)nc(N)c2c(N)nc3c(c12)CC(=O)N3C1CC1	82
Br.CC1(C)NC(=N)NC(=N)N1OCC=Cc1ccccc1	96
O=C(NC1CCN(Cc2ccccc2)CC1)c1csc2nc(-c3ccc(Cl)cc3)cn12	14
CC(C)[C@H](NC(=O)c1c(F)cccc1F)C(=O)Nc1ccc(Cc2nc3ccccc3s2)cc1	72
COc1ccc(-c2cccc(NC(=O)c3cccc(Cl)c3)c2)cc1CN1CCCN(C)CC1.O=C(O)C(F)(F)F	99
CC(C)CN1CCC(COc2ccc3ncn(-c4cc(O[C@H](C)c5ccccc5C(F)(F)F)c(C(N)=O)s4)c3c2)CC1	86
COc1ccc(-c2ccc(NC(=O)c3ccc(Cl)cc3)cc2)cc1CN1CCCN(C)CC1.O=C(O)C(F)(F)F	61
Cc1nc2ccccc2n1C1CC2CCC(C1)N2CCCC1(c2ccccc2)CCN(C(=O)OCc2ccccc2)CC1.O=CO (stereo not given)	29
Cl.N=C(NCCCc1ccccc1)c1cccc(C(=N)NCCCc2ccccc2)n1	0
O=C(NCC1CCC(C(=O)NCc2cccc(C(F)(F)F)c2)CC1)c1ccc(O)c(-c2ccc(Cl)c(Cl)c2)c1 (stereo not given)	41
CC(=O)Nc1ccc(OCCCCN(Cc2ccccc2C(F)(F)F)c2ccc(C(F)(F)F)c(C#N)c2)c(Cl)c1	96
Cc1ccc(Cc2c[nH]c(NCCSCc3ccc(CN(C)C)s3)nc2=O)cn1	0
Nc1cnc(C#Cc2cc3ncnc(N(CCN4CCOCC4)c4ccc(OCc5cccc(F)c5)c(Cl)c4)c3s2)cn1	57
O=C(NCCCCCN1CCC(c2c[nH]c3ccccc23)CC1)Nc1cccc(I)c1	11
O=C(/C=C/c1ccc(C(F)(F)F)cc1)NCCCCCN1CCCN(C(=O)Nc2ccc(Cl)cc2)CC1	0
Cc1cccc2nc(-c3ccc(-c4cccc(NC(=O)c5cccc(C(N)=O)c5)c4)cc3)[nH]c12	87
CCSc1nc2sc3c(c2c(=O)n1-c1ccccc1)CCN(C)C3	71
CCCN(Cc1ccc(C)cc1)Cc1cc(=O)c2cc(Cl)ccc2[nH]1	91
